Test results from PubChem BioAssay (Tox21).
Results filed as inconclusive are left out. Active and inactive are the calls of the source. Calls follow the shape of the dose curve; as a rule, active = well fitted cell-killing curve with a large enough effect in the repeat runs; inconclusive = weak or mixed curves, or effect the other way; inactive = flat fitted curve, though single readings scatter.

Test: Human pregnane X receptor (PXR) small molecule agonists, qHTS cell viability counter screen (AID 1346977); also: nearly all actives have a fitted effect of over 50% in size
Details: PXR-Luc HepG2 viability, CellTiter-Fluor, 24 h; series mostly up to 92.4 µM; activity change, negative = cytotoxicity: at the top concentration
Method in brief: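 Same-well viability read: CellTiter-Fluor added after 23 hr compound exposure, fluorescence measured 1 hr later. Cells were PXR-Luc HepG2 seeded at 2,000/well in 5% charcoal-stripped FBS medium, rested 5 hr before dosing at 37 C.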
% is scaled to controls: 0 for no effect and ±100 for the full control effect; potency is read from the fitted curve at half-maximal effect.

SMILES | activity change, negative = cytotoxicity | Potency
C=C[Si]1(C)O[Si](C)(C=C)O[Si](C)(C=C)O[Si](C)(C=C)O1 (stereo not drawn) | 1.69% (inactive) | 
Nc1ccccc1Nc1ccccc1 |  | 30.7 µM (active)
Cc1ccccc1CCO | 11% (inactive) | 
c1ccc(CN(Cc2ccccc2)Cc2ccccc2)cc1 | 14.3% (inactive) | 
N#Cc1ccc(CC(=O)c2cccc(C(F)(F)F)c2)cc1 | 13.3% (inactive) | 
Cc1cc(N)n(-c2ccccc2)n1 | 0.443% (inactive) | 
COc1cc(CNC(=O)CCCC/C=C/C(C)C)ccc1O | -11.5% (inactive) | 
CCc1c(C)[nH]c2c1C(=O)C(CN1CCOCC1)CC2 (stereo not drawn) | 5.29% [at 42.5 µM] (inactive) | 
CC(C)(C(=O)O)c1ccc(C(O)CCCN2CCC(C(O)(c3ccccc3)c3ccccc3)CC2)cc1 (stereo not drawn) | -6.93% [at 42.5 µM] (inactive) | 
COc1ccc(CN(CCN(C)C)c2ncccn2)cc1 | -9.81% [at 42.5 µM] (inactive) | 
O=C(C1CCCCC1)N1CC(=O)N2CCCc3ccccc3C2C1 (stereo not drawn) | 0.153% [at 42.5 µM] (inactive) | 
CC(C)C/C=C(\C=O)c1ccccc1 | -16.8% (inactive) | 
CC(CN=Cc1ccccc1O)N=Cc1ccccc1O (stereo not drawn) | 19.1% (inactive) | 
Nc1ncnc2c1ncn2[C@@H]1O[C@H](CO)[C@@H](O)[C@H]1O | 0.949% [at 42.5 µM] (inactive) | 
CC(C)CCCCCOC(=O)CS | -0.556% (inactive) | 
Cc1ccc(S(=O)(=O)NC(=O)NC2CCCC2)cc1 | 5.68% [at 42.5 µM] (inactive) | 
CC1(COc2ccc(CC3SC(=O)NC3=O)cc2)CCCCC1 (stereo not drawn) | -10.9% [at 42.5 µM] (inactive) | 
COc1ccc(C(=O)c2ccc(C)cc2)c(O)c1 | -4.74% (inactive) | 
Cc1c(N=C=O)cccc1N=C=O | -5.49% (inactive) | 
Clc1nc2ccccc2nc1Cl | 0.608% (inactive) | 
c1ccc(CCNc2nc(-c3ccccc3)cs2)cc1 | -3.43% [at 42.5 µM] (inactive) | 
CCc1ccc(C(=O)C(C)CN2CCCCC2)cc1 (stereo not drawn) | -6.89% [at 42.5 µM] (inactive) | 
O=C(Cl)c1ccc(F)c(Cl)c1 | -1.37% (inactive) | 
